Bioassay records (PubChem BioAssay)
Pyk2 oligo antag: antagonists of Pyk2 self-association, primary screen, Q293 cells, FERM NanoBiT luminescence, HTS | Protein-tyrosine kinase 2-beta (Homo sapiens), Q14289 | stronger effect = lower value | z-score (the deposit names both 25 µM and 10 µM) | 99,000 compounds, 0.83% hits;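 active means Z-score of -3 or lower, scaled per plate to the spread of control and sample wells; inactive means z-score above -3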;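 further: negative z-score means lost luminescence so less FERM oligomerization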
CYP2C9 inh: blockers of cytochrome P450 2C9 activity – biochemical, luminescence, ADME assay, primary screen; 96,000 compounds, 20% hits; CYP2C9 Supersomes, luciferin-H conversion; P11712; inhibition, % at 5 µM; AID 777, 2007;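 active means blocking of liver enzyme CYP2C9 beyond about 50% at 5 µM, limit read from the data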
Target sequence (P11712 whole entry, looked up): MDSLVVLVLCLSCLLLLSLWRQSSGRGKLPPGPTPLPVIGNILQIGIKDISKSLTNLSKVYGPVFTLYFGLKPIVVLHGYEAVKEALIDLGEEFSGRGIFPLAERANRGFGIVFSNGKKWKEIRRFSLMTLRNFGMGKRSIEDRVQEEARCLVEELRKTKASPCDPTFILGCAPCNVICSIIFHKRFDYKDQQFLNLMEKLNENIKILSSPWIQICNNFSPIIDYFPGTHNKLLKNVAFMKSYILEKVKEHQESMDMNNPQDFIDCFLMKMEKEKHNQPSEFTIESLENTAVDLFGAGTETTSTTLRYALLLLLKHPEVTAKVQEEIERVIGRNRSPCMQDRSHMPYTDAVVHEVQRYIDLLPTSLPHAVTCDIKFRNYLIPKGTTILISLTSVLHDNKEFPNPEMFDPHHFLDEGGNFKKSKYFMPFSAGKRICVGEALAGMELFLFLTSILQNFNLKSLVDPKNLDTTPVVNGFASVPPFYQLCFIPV
CYP2C19 inh: blockers of cytochrome P450 2C19 activity – biochemical, luminescence, ADME assay, primary screen; P33261; CYP2C19 Supersomes, luciferin-H EGE luminescence, 30 min; inhibition, % at 5 µM; 96,000 compounds, 21% hits;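 active means CYP2C19 inhibition above a set limit at 5 µM in the primary screen, cut at about 50% in these data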;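 further: plate controls were negative control wells for no effect and 2.5 mM tranylcypromine positive control for full effect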
CYP2C9 activ: human CYP2C9 activators, primary screen, biochemical, luminescence; activation factor at 5 µM; 96,000 compounds, 1.4% hits; AID 1024, 2008; recombinant CYP2C9, luciferin-H conversion; stronger effect = higher value; factor 1 = untreated enzyme, 0 = blocked; Cytochrome P450 2C9 (Homo sapiens), P11712;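 active means activation factor of 2 or more for CYP2C9 at a 5 µM dose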;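 further: 0 = sulfaphenazole-blocked wells and 1 = vehicle-only wells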
CYP2C19 act: human CYP2C19 activators, primary screen, biochemical, luminescence. activation factor at 5 µM. recombinant CYP2C19, luciferin-H EGE luminescence; stronger effect = higher value; 0 = fully inhibited enzyme, 1 = untreated enzyme. 96,000 tested, under 10 active. Cytochrome P450 2C19 (Homo sapiens), P33261;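 active means activation factor of at least 2 at 5 µM in the primary screen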;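 further: 0 = wells with 2.5 mM tranylcypromine and 1 = vehicle-only wells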
Cav3 T inh: Cav3.2 calcium influx blockers – cell-based, Fluo-4 calcium fluorescence, FDSS, MLSMR library, primary screen; Voltage-dependent T-type calcium channel subunit alpha-1H (Homo sapiens), O95180; Cav3.2-expressing cells; stronger effect = lower value; B-score at 10 µM; 100,000 compounds, 4% hits;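 active means single-dose well whose peak fluorescence ratio is a statistical outlier from its plate by either plate-standardised score or position-corrected B-score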
An asterisk follows results filed as active; . = no result shown. The list is not random: actives were taken first. Their share in the collection is about 27%.

SMILES	Pyk2 oligo antag	CYP2C9 inh	CYP2C19 inh	CYP2C9 activ	CYP2C19 act	Cav3 T inh
O=C(Nc1nc(-c2ccccc2)cs1)C1c2ccccc2Oc2ccccc21	-2.2	72*	12	0.3	0.9	-5.2*
N#CCCN1CCN(C(=S)c2ccc(-c3ccc(Cl)cc3)o2)CC1	0.43	24	62*	0.8	0.4	-1.6
CC1CCCC(C)N1C(=O)CSc1nnnn1-c1cccc2c1CCCC2 (stereo not drawn)	-0.54	-34	26	1.3	0.7	-3.2
CCOC(=O)c1ccc(NC(=O)C2CC2)cc1	-0.65	35	79*	0.7	0.2	0.47
Cc1cc(S(=O)(=O)NCC(C)C)ccc1OCC(=O)N1CCOCC1	-0.1	-13	-13	1.1	1.1	1
N#Cc1c(NC(=O)CSc2ncc(-c3ccccc3)n2CC2CCCO2)sc2c1CCCC2 (stereo not drawn)	-0.81	73*	60*	0.3	0.4	-2.8
Cc1cc(SCc2cc(=O)[nH]c3ccccc23)nc2ccccc12	-0.54	-1	-6	1	1.1	.
CCOC(=O)COc1ccc(S(=O)(=O)NCc2cccnc2)cc1	1.1	5	-1	0.9	1	0.57
COc1ccc2oc(=O)c(C(=O)N3CCc4ccccc43)cc2c1	-1.4	-117	0	2.2*	1	0.34
O=C(CC1Oc2ccccc2NC1=O)NC1CCCC1 (stereo not drawn)	.	-138	34	2.4*	0.7	0.64
CN1CCC(N(C)C(=O)c2ccccc2Nc2ccc(SC(F)F)cc2)CC1	2.1	12	7	0.9	0.9	0.85
Cn1c(SCc2cc(=O)[nH]c3ccccc23)nnc1-c1ccc(Br)cc1	-0.48	18	51*	0.8	0.5	1.9
CC(=O)C(CC(=O)N1CCCc2ccccc21)C(=O)Nc1ccc(F)cc1 (stereo not drawn)	-0.65	33	71*	0.7	0.3	-1.9
CCCn1c(CN(C)Cc2ccccc2)nc2c1c(=O)n(C)c(=O)n2C	3	.	.	.	.	-0.31
COc1ccc(N(C(=O)c2ccco2)C(C(=O)NC2CCCC2)c2ccc(N(C)C)cc2)cc1 (stereo not drawn)	-1	24	11	0.8	0.9	-3.5*
Cc1cc(C)c(C#N)c(SCC(=O)N(C)C2CCCCC2)n1	-1.5	-23	25	1.2	0.7	-1.5
COc1ccc(CC(CC(=O)O)C(=O)Nc2ccc(OC)cc2)cc1 (stereo not drawn)	0.67	-1	-8	1	1.1	-0.034
CCOc1ccc(C(=O)N[C@H](C(=O)O)C(C)C)cc1	1.4	11	6	0.9	0.9	0.62
CC1=CC(C)(C)N2C(=O)C3(C(C#N)=C(N)Oc4cc(O)ccc43)c3cccc1c32 (stereo not drawn)	-2.1	51*	32	0.5	0.7	-6.2*
C(=N\n1cnnc1)/c1cn(-c2cccs2)nc1-c1ccccc1	-0.53	70*	81*	0.3	0.2	1.5
C#CCNC(=O)C1=C[C@@H](c2ccc(C(F)(F)F)cc2)C[C@@H](OCCCCO)O1	.	.	.	.	.	-0.59
Cc1nn(C)c(Cl)c1NC(=O)OCc1ccc(Cl)cc1Cl	-0.95	-14	68*	1.1	0.3	.
CN1C(=O)CSc2ccc(NC(=O)NCCC3=CCCCC3)cc21	-0.51	28	25	0.7	0.8	-0.016
Cc1cc(C)n(C(=O)CNC(=O)C2COc3ccccc3O2)n1 (stereo not drawn)	-0.25	.	.	.	.	-0.62
CC(C)(C)CC(C)(C)NCC(O)COc1ccc2c(c1)CCC2 (stereo not drawn)	3.2	.	.	.	.	-8.3*
SMILES	Pyk2 oligo antag	CYP2C9 inh	CYP2C19 inh	CYP2C9 activ	CYP2C19 act	Cav3 T inh
O=C(COC(=O)C1(c2ccccc2)CC1)N1CCN(c2ccc(F)cc2)CC1	0.93	-6	77*	1.1	0.2	-0.23
O=C(Nc1ccc(Cl)cc1)OCc1ccccn1	-0.86	.	.	.	.	-1.2
Cc1ccc(-c2nc(SCC(N)=O)c(C#N)c3c2CCCC3)cc1	-1.3	38	65*	0.6	0.4	-0.64
S=C1NC(c2ccccc2)=NCN1c1ccc(Cl)cc1	0.62	42	80*	0.6	0.2	-1.5
O=S(=O)(c1cc(Cl)ccc1Cl)N1CCCCC1	-0.26	-229	65*	3.3*	0.4	-2
CCOc1ccccc1N(CC(=O)N1CCOCC1)S(=O)(=O)c1ccc(SC)cc1	0.64	39	29	0.6	0.7	-0.25
CCn1c(CSc2nnc(-c3ccoc3C)n2C)nc2cc(S(=O)(=O)N(C)C)ccc21	-0.07	.	.	.	.	0.55
Cc1cc(N2CCN(c3ccccc3)CC2)nc(-c2ccccc2O)n1	0.22	7	4	0.9	1	-2.2
O=C(Cc1ccc(S(=O)(=O)N2CCOCC2)s1)Nc1nc2c(s1)CCCC2	-0.64	39	16	0.6	0.8	-0.3
COC(=O)[C@H](C)NC(=O)NC1CCN(Cc2ccccc2)CC1	-0.09	4	0	1	1	0.51
CCOC(=O)C(C)(C)C(=O)C(C)(C)C(O)c1ccccn1 (stereo not drawn)	2	-1	51*	1	0.5	0.85
CCCCOc1ccc(-c2c(C#N)c(N)nc(SCC(N)=O)c2C#N)cc1	-0.36	39	27	0.6	0.7	.
COc1ccccc1N/C(=N/c1nc(C)cc(C)n1)NC(C)=O	.	-5	-10	1.1	1.1	0.78
CCc1ccc(OCC(=O)NNC(=O)CSc2ncnc3sc(C)c(C)c23)cc1	2.8	-13	8	1.1	0.9	-0.6
CC(=O)[C@@H]1[C@@H]2C(=O)N(c3ccc(F)c(Cl)c3)C(=O)[C@@H]2C2c3ccccc3C=CN21 (stereo partly drawn)	.	.	.	.	.	-0.96
CN(C)CCn1c(C(=O)Nc2ccccc2)cc2ccccc21	-0.21	1	12	1	0.9	0.87
c1csc(CNCCCN2CCOCC2)c1	0.25	3	0	1	1	-0.59
CC(Oc1ccc(-c2nccc(-c3ccccn3)n2)cc1)C(=O)NN (stereo not drawn)	1	27	22	0.7	0.8	.
C=CCN1C(=O)CN=C1Nc1cc(C)ccc1C	0.69	9	15	0.9	0.9	0.68
CCN(CC)Cc1c(O)ccc2c(-c3ccccc3)cc(=O)oc12	0	-10	10	1.1	0.9	1.1e-05
CCc1c(C)sc(NC(=O)OC)c1C(N)=O	0.41	-2	3	1	1	0.25
CC1CCN(C(=O)Cn2c(=O)n(Cc3ccc4c(c3)OCO4)c(=O)c3ccccc32)CC1	0.38	54*	22	0.5	0.8	-2.4
C#CCOC(=O)Nc1cccn(Cc2c(Cl)cccc2Cl)c1=O	-0.49	-97	65*	2*	0.3	-2
Cc1cc(C)cc(NC(=S)NCCN2CCOCC2)c1	0.71	.	.	.	.	0.025
O=C(CSc1nc2ccccc2n1CCc1ccccc1)NC1CCS(=O)(=O)C1 (stereo not drawn)	0.76	99*	96*	0	0	0.99
